# Screening results deposited in PubChem BioAssay by National Center for Advancing Translational Sciences (NCATS).
# Rows were chosen to be rich in hits. Some 2.4% of all compounds tested hit in one or more screens of this group.
# D2 ag-1: HTS Assay for Allosteric Agonists of the Human D2 Dopamine Receptor: Primary Screen for Agonists | HEK293 T-REx D2 cells, calcium flux agonist mode | 0.53% of 340,000 active | activation, % at 2 µM | D(2) dopamine receptor (Homo sapiens), P14416;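 active = activation over 3 SD above normal in the single-dose calcium agonist read, cut at about 30% in these data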; note: 0% is about no effect
# Target sequence (P14416 whole entry, looked up): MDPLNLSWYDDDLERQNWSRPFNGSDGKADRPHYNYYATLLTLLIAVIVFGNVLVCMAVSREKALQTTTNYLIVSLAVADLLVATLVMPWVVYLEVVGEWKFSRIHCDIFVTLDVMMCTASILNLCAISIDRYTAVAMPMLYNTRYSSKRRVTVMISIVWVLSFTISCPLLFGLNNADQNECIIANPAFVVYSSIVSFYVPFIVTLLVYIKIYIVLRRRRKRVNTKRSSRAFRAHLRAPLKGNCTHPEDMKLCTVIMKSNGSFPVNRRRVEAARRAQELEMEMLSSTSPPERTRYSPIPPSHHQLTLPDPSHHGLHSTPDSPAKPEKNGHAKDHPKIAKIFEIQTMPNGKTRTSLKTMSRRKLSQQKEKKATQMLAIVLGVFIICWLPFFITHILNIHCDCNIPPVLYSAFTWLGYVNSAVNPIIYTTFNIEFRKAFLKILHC
#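 Tetracycline-induced HEK293 Trex cells with D2 receptor force-coupled to calcium signaling, plated overnight at 30 C and loaded with no-wash calcium dye. Calcium flux read kinetically for 180 s after compound addition; responses flag agonists.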
# D2 antagonist: HTS Assay for Allosteric Antagonists of the Human D2 Dopamine Receptor: Primary Screen for Antagonists | D(2) dopamine receptor (Homo sapiens), P14416 | HEK293 TREx D2 cells, calcium flux, dopamine EC80 | inhibition, % at 10 µM | 2% of 340,000 active; in the data active = inhibition above about 30%; inactive = below that, where a call was filed; note: 0% is about no effect
#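 Antagonism is scored as inhibition of an EC80 dopamine-evoked calcium signal in a force-coupled, tetracycline-inducible HEK293 T-REx D2 line, with compound present 180 s before agonist.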
# D2 PAM-1: Beta-Arrestin HTS for Positive Allosteric Modulators of the Human D2 Dopamine Receptor: Potentiators; D(2) dopamine receptor (Homo sapiens), P14416; DiscoveRx D2 beta-arrestin cells, luminescence, 90 min; 100% = 57 uM dopamine signal; potentiation, % (no concentration beside the values); 0.23% of 360,000 active; in the data active = potentiation above about 50%; inconclusive = mostly about 30% to 49%
#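 PathHunter beta-arrestin assay in DiscoveRx D2 cells. Compounds were added with an EC20 of dopamine (50 nM final) for 90 min at 37 deg C. Luminescence was read 1 h after detection reagent, with 57 uM dopamine as the EC100 control.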
# D2 ag-2: Beta-Arrestin HTS for Positive Allosteric Modulators of the Human D2 Dopamine Receptor: Agonists. D(2) dopamine receptor (Homo sapiens), P14416. DiscoveRx PathHunter D2 beta-arrestin, luminescence, 90 min; 100% = 57 uM dopamine signal. activation, % (no concentration beside the values). 0.084% of 360,000 active. AID 624465, 2012; in the data active = activation above about 40%; inconclusive = between about 15% and that limit
#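 DiscoveRx PathHunter D2 beta-arrestin cells (2,100/well) attached overnight, then compound-stimulated 90 min at 37 C in HBSS/10 mM HEPES/0.1% Tween-20 buffer; beta-galactosidase complementation read by luminescence after 1 h at ambient temperature. Dopamine 57 uM final (EC100) as control.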
# D2 PAM-2: HTS Assay for Positive Allosteric Modulators of the Human D2 Dopamine Receptor: Primary Screen for Potentiators; HEK293 T-REx D2, calcium flux, EC20 dopamine potentiation; D(2) dopamine receptor (Homo sapiens), P14416; 0.34% of 340,000 active; potentiation, % at 10 µM;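 active = potentiation over 3 SD above the plate norm, cut at about 30% in these data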; note: 0% is about no effect
#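 Tetracycline-induced HEK293 T-REx cells force-coupled to calcium signalling expressed D2; compounds were pin-added after a 10 s baseline, read kinetically 180 s, then an EC20 dopamine challenge followed with a further 180 s calcium read.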
# Active calls of the source: *; ? = inconclusive; / = no result shown.
SMILES,D2 ag-1,D2 antagonist,D2 PAM-1,D2 ag-2,D2 PAM-2
COc1cc2[nH]cc(C(=O)NCc3ccccc3)c(=O)c2cc1OC,0.9,10.0,-3.6,4.6,14.5
O=C(C1CCCCC1)N(Cc1cccnc1)c1nc2ccc(Cl)cc2s1,0.4,/,/,/,-1.3
COc1ccc(OCC(=O)NCc2ccc3c(c2)CCN3C(=O)c2cccc(C)c2)cc1,-0.8,/,/,/,-8.9
O=C(NCCCN1CCCC1)c1ccc(CS(=O)(=O)c2ccc(Br)cc2)o1,0.1,-2.8,-9.1,-0.4,12.6
CCCCN(C)C(=O)c1ccc(S(=O)(=O)N2CCOCC2)cc1,-0.2,32.6*,0.2,-1.8,2.9
CCOC(=O)c1ccc(NC(=O)N2CCN(Cc3ccccc3)CC2)cc1,-0.6,43.6*,-8.3,7.6,-0.4
COc1ccc(Cl)cc1C(=O)NNC(=S)NC(=O)c1ccc(F)c(F)c1,29.9,40.4*,-7.1,-3.8,-2.9
Cc1cccc(CCNC(=O)c2nn(C)c3c2CSc2ccccc2-3)c1,0.7,/,/,/,/
CCCCNC(=S)N(C)/N=C/c1c(F)cccc1F,1.1,5.9,-2.1,0.4,7.3
COC(=O)c1ccc(CN2CCCC(CO)(Cc3ccccc3F)C2)cc1 (stereo not given),-2.2,83.7*,-0.7,-0.8,-19.6
COc1ccc(CCn2c(O)c(C3=c4ccccc4=NC3=O)sc2=S)cc1OC,-0.5,10.5,28.1,6.0,7.2
CCOC(=O)C1CCCN(Cc2nc(N)nc(Nc3ccccc3)n2)C1 (stereo not given),0.3,46.4*,-36.0,-3.3,-20.3
CCOC(=O)C1=C(C)N=C2SC(C)C(=O)N2C1c1ccc(OC(C)=O)c(OC)c1 (stereo not given),0.1,11.1,-3.1,-2.3,38.2*
C[C@@H]1CC2OC(=O)[C@@]3(C)C(=O)CC[C@@](C)(C23)[C@@]1(O)CCc1ccoc1 (stereo not given in full),0.2,30.1*,0.8,-1.3,-12.6
O=S(=O)(c1ccccc1)c1nnn2c1nc(NC1CCCCCC1)c1sccc12,0.4,/,/,/,-0.4
Cc1ccc(-n2c(SCCC(C)C)nc3sc4c(c3c2=O)CC(C)(C)OC4)cc1,2.5,/,/,/,-8.3
COc1ccc(CC(=O)Nc2ccc(-c3noc(-c4cc(OC)c(OC)c(OC)c4)n3)cc2)cc1,-0.3,-24.9,-15.8,3.1,42.2*
O=C(CNC(=O)c1ccco1)OCc1c(F)cccc1Cl,0.2,-25.6,-1.0,-0.2,41.4*
O=C(NCCS(=O)(=O)N1CCN(c2ccc(F)cc2)CC1)c1ccco1,0.1,33.1*,-7.4,-4.0,-12.7
O=C(CN1CCc2ccccc2C1)N1CCN(S(=O)(=O)c2ccccc2)CC1,35.1*,7.3,-5.0,6.4,-11.3
Cc1ccccc1Cn1c(=O)n(CCCCC(=O)NCc2ccc3c(c2)OCO3)c(=O)c2ccccc21,-1.8,/,/,/,2.2
O=C(OCc1c(Cl)cccc1Cl)c1ccccn1,0.3,34.7*,-16.3,-2.3,5.1
N/C(Cc1ccc([N+](=O)[O-])cc1)=N\OC(=O)c1ccccc1Br,0.5,2.8,121.7*,41.1*,-11.3
O=S(=O)(Nc1ccc(C(F)(F)F)cc1)c1ccc2c(c1)OCCO2,1.4,/,/,/,9.3
Cc1ccc(C)c(Cn2c(C3CC(=O)N(c4ccccc4C)C3)nc3ccccc32)c1 (stereo not given),-1.7,/,/,/,6.3
SMILES,D2 ag-1,D2 antagonist,D2 PAM-1,D2 ag-2,D2 PAM-2
CC(=O)Nc1ccc(CN2CCN(c3cccc(C(F)(F)F)c3)CC2)cc1,1.6,42.7*,-10.4,-3.7,-19.0
COC(=O)CN1C(=O)N/C(=C/c2cc3c(cc2OC)OCO3)C1=O,-0.3,29.2,15.1,-4.8,35.2*
O=C(Oc1cccc2ccccc12)c1ccncc1,-0.1,34.0*,1.9,-1.0,-3.1
CCOC(=O)c1sc(N2C(=O)c3oc4cc(C)c(C)cc4c(=O)c3C2c2ccc(C)cc2)nc1C (stereo not given),-0.2,/,/,/,8.6
COc1ccc(-c2cn[nH]c2-c2ccc(OCc3ccc([N+](=O)[O-])cc3)cc2O)cc1,/,/,52.3*,11.9,/
CCOc1ccccc1CNC(=O)C1CCN(C(=O)N2CC(CC)Oc3ccc(C)cc32)CC1 (stereo not given),/,/,/,/,-23.0
Cc1cccc(N2CCN(C(=O)Cn3nc(Cc4cccnc4)c4ccccc4c3=O)CC2)c1C,/,/,/,/,-3.2
O=C1C(c2ccc(F)cc2)N(CCc2ccccc2)C(=O)CN1C1CCCCCC1 (stereo not given),0.0,/,/,/,15.7
Cc1ccc(/C=C2\SC(=S)N(/N=C/c3cc([N+](=O)[O-])ccc3O)C2=O)o1,0.2,31.6*,-7.0,0.4,1.4
N#CC1(NC(=O)COC(=O)c2ncc(Cl)c(Cl)c2Cl)CCCCC1,0.8,-3.9,26.1,-0.2,6.6
CCN1CCc2c(sc(NC(=O)Cc3ccccc3)c2C(N)=O)C1,-0.2,8.2,-14.9,-6.1,-23.0
COc1ccc2ccccc2c1/C=N/NC(=O)c1nnn(-c2nonc2N)c1C(C)C,0.6,34.7*,-28.8,-0.1,-5.6
CC(=O)Nc1c(C(=O)Nc2cccc(C)c2)nnn1-c1ccc(C)cc1,-0.8,/,/,/,-13.4
CCc1ccccc1NC(=O)Cn1nc2c3cc(F)ccc3n(Cc3cccc(C)c3)cc-2c1=O,-0.7,/,/,/,-4.2
CCOC(=O)C1CCN(S(=O)(=O)c2cnc[nH]2)CC1,0.5,34.9*,-23.7,-3.6,4.5
CC(=O)N1c2ccc(S(=O)(=O)N3CCC(C(=O)Nc4cccc(Cl)c4)CC3)cc2CC1C (stereo not given),0.0,41.2*,-0.8,-1.5,-2.5
Cc1cccc(C(=O)NC2CCN(CC(=O)NCc3ccccc3F)CC2)c1,0.6,41.6*,-3.9,5.5,1.7
COc1ccc(C(=O)NCc2nc(-c3cccc(C)c3)no2)cc1OC,-0.4,/,/,/,8.0
CCCCNC(=O)N1CCOCCOCCN(C(=O)NCCCC)CCOCCOCC1,2.7,32.3*,4.7,-1.1,/
COc1ccc(N2CCN(C(=O)CCc3c[nH]c4ccccc34)CC2)cc1,2.0,19.3,-1.2,5.2,1.3
COCCNC(=O)C(c1ccc(C)o1)N(C(=O)C(=O)NC1CCCCC1)c1ccc(F)cc1 (stereo not given),-0.5,-5.7,0.9,0.0,34.1*
COc1ccc(Br)cc1S(=O)(=O)n1c([N+](=O)[O-])cnc1C,0.7,34.0*,-9.0,-2.8,1.8
C/C=C(/C)C(=O)Nc1cccc(C2=NOC3(C2)C[C@@H](C(N)=O)N(C(=O)CC)C3)c1 (stereo not given in full),-0.2,43.4*,-1.6,0.3,-20.5
CCN(CC)CCn1c(NCc2ccc(OC)cc2)nc2ccccc21,-0.1,74.7*,-29.8,-3.0,-38.0
CC(C)n1c(SCC(=O)c2ccc(F)cc2)nc2c(sc3ccccc32)c1=O,0.7,/,/,/,-2.2
Cc1ccc(NC(=O)CS(=O)CC(=O)N(CC(=O)NC2CCCC2)c2cc(C)ccc2C)cc1 (stereo not given),/,/,-17.0,-1.6,-9.3
